“And” between values parts separate entries of the source, which are not always exact repeats. Equal values may be shown once. Inconclusive results are not listed. The source made the active and inactive calls. Calls come from the whole dose curve; as a rule, active = well fitted inhibition curve with a large enough effect; inconclusive = small, poorly fitted or top-dose-only effect; inactive = flat fitted curve, though single readings scatter. *1 amine or outer side, *2 acyl side, *3 side chain or, on linkers, in order; H or OH if unused. Where a SMILES comes first, the peptide text is derived from it. Bridges are numbered along the chain shown (N, C = ends). [ ]: non-standard residue; d: D form. The star is where a group is joined. X5 = NC1=N[C@@H]([C@H](N[*:1])C(=O)[*:2])C[C@H](O)N1; ΔAla(Z-3-ureido) = NC(=O)N/C=C(\N)C(=O)O; pGlu = O=C1CC[C@@H](C(=O)O)N1; β3hOrn = NCCC[C@H](N)CC(=O)*; X2 = CC[C@H](C)CCCCC(=O)*; Dab = NCC[C@H](N)C(=O)O; Dap = NC[C@H](N)C(=O)O
Key:
[1] = Drug repurposing screens with cells derived from glioblastoma tumor samples (AID 1345199); settings: GBM patient neurospheres viability, ATP luminescence, 48 h; note: nearly all actives have a fitted effect of over 40% in size
In short: (§1)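 Four patient lines of CD133+ GBM neurospheres were screened at several concentrations; hits were retested in those lines plus three slower-growing GBM lines, using 48-hour treatment and ATP-based viability.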

astro = control astrocytes; assay: as above; settings: viability, ATP luminescence, 48 h; series mostly up to 45.9 µM
In short: as §1

[2] = at 45.9 µM (top of the series), tumour line B
[3] = at 45.9 µM (top of the series), tumour line D
[4] = at 46 µM (top of the series), tumour line A
[5] = at 46.1 µM (top of the series), tumour line C
[6] = at 20 µM (top of the series), tumour line C
[7] = at 21.2 µM (top of the series), tumour line B
[8] = at 21.2 µM (top of the series), tumour line D
[9] = at 21.3 µM (top of the series), tumour line A
% is set by controls: 0 for no effect and ±100 for the full control effect.

F[Si-2](F)(F)(F)(F)F
inactive: activity, negative = cell killing [1, 2] 5.47% | activity, negative = cell killing [1, 3] -3.02% | activity, negative = cell killing [1, 4] -17.6% | activity, negative = cell killing [1, 5] 30.2% | Potency (astro)

O=C(O)[C@H]1C(=CCO)O[C@H]2CC(=O)N12
inactive: activity, negative = cell killing [1, 2] -8.67% | activity, negative = cell killing [1, 3] -21.6% | activity, negative = cell killing [1, 4] -18.4% | activity, negative = cell killing [1, 5] -12.5% | Potency (astro)

NCCC[C@H](N)CC(=O)N[C@H]1CNC(=O)[C@H]([C@H]2C[C@H](O)NC(N)=N2)NC(=O)/C(=C/NC(N)=O)NC(=O)[C@H](CO)NC(=O)[C@H](CO)NC1=O (β3hOrn-[Dap]SS[ΔAla(Z-3-ureido)][X5]; lactam 1-C)
inactive: activity, negative = cell killing [1, 2] -0.927% | activity, negative = cell killing [1, 3] -12.2% | activity, negative = cell killing [1, 4] -14.8% | activity, negative = cell killing [1, 5] -14% | Potency (astro)

CC(=O)OCC(=O)[C@@]1(O)CC[C@H]2[C@@H]3CCC4=CC(=O)CC[C@]4(C)C3=CC[C@@]21C
inactive: activity, negative = cell killing [1, 2] -7.95% | activity, negative = cell killing [1, 3] 3.12% | activity, negative = cell killing [1, 4] -15.3% | activity, negative = cell killing [1, 5] -8.95% | Potency (astro)

C=CC1=C(C(=O)O)N2C(=O)[C@@H](NC(=O)/C(=N\O)c3csc(N)n3)[C@H]2SC1 (stereo in doubt)
inactive: activity, negative = cell killing [1, 2] 5.66% and -6.14% | activity, negative = cell killing [1, 3] -12.1% and -17.4% | activity, negative = cell killing [1, 4] -18.5% | activity, negative = cell killing [1, 5] 20.4% and -9.47% | Potency (astro)

CCCCO
inactive: activity, negative = cell killing [1, 2] -10.8% | activity, negative = cell killing [1, 3] 1.03% | activity, negative = cell killing [1, 4] -9.11% | activity, negative = cell killing [1, 5] 6.27% | Potency (astro)

Nc1nc2c(c(=O)[nH]1)N(C=O)C(CNc1ccc(C(=O)N[C@@H](CCC(=O)O)C(=O)O)cc1)CN2 (stereo not given in full)
inactive: activity, negative = cell killing [1, 6] -2.81% | activity, negative = cell killing [1, 7] -5.52% | activity, negative = cell killing [1, 8] -5.96% | activity, negative = cell killing [1, 9] -10.3% | Potency (astro)

CC[C@H](C)[C@H](NC(=O)[C@H](Cc1ccccc1)NC(=O)[C@H](C)NC(=O)[C@H](CC(=O)O)NC(=O)[C@H](CCCCN)NC(=O)[C@H](CO)NC(=O)[C@@H]1CCCN1C(=O)[C@@H]1CCC(=O)N1)C(=O)NCC(=O)N[C@@H](CC(C)C)C(=O)N[C@@H](CCSC)C(N)=O ([pGlu]PSKDAFIGLM-NH2)
inactive: activity, negative = cell killing [1, 2] -11.4% | activity, negative = cell killing [1, 3] 13.8% | activity, negative = cell killing [1, 4] -9.58% | activity, negative = cell killing [1, 5] -14.3% | Potency (astro)

CC(=O)OCC1=C(C(=O)O)N2C(=O)[C@@H](NC(=O)Cc3ccccc3)[C@H]2SC1
inactive: activity, negative = cell killing [1, 2] -6.43% | activity, negative = cell killing [1, 3] -15.2% | activity, negative = cell killing [1, 4] -28.6% | activity, negative = cell killing [1, 5] -24% | Potency (astro)

O=C(O)[C@H]1CN(C/C=C/P(=O)(O)O)CCN1
inactive: activity, negative = cell killing [1, 2] -1.77% | activity, negative = cell killing [1, 3] 1.08% | activity, negative = cell killing [1, 4] -25.5% | activity, negative = cell killing [1, 5] -5.57% | Potency (astro)

FCOC(C(F)(F)F)C(F)(F)F
inactive: activity, negative = cell killing [1, 2] -14% | activity, negative = cell killing [1, 3] -24.3% | activity, negative = cell killing [1, 4] -28% | activity, negative = cell killing [1, 5] -24.9% | Potency (astro)

CC[C@H](CC[C@@H](C)[C@H]1CC[C@H]2[C@@H]3CC=C4C[C@@H](O)CC[C@]4(C)[C@H]3CC[C@]12C)C(C)C
inactive: activity, negative = cell killing [1, 2] -10.4% | activity, negative = cell killing [1, 3] -2.23% | activity, negative = cell killing [1, 4] -16.4% | activity, negative = cell killing [1, 5] -13.1% | Potency (astro)

CCC(C(=O)NC(N)=O)c1ccccc1 (stereo not given)
inactive: activity, negative = cell killing [1, 2] -5.95% | activity, negative = cell killing [1, 3] -2.75% | activity, negative = cell killing [1, 4] -8.52% | activity, negative = cell killing [1, 5] -14.2% | Potency (astro)

CC[C@H](C)CCCCC(=O)N[C@@H](CCN)C(=O)N[C@H](C(=O)N[C@@H](CCN)C(=O)N[C@H]1CCNC(=O)[C@@H]([C@H](C)O)NC(=O)[C@H](CCN)NC(=O)[C@H](CCN)NC(=O)[C@H](CC(C)C)NC(=O)[C@@H](CC(C)C)NC(=O)[C@H](CCN)NC1=O)[C@@H](C)O (X2-[Dab]T[Dab][Dab][Dab][dL]L[Dab][Dab][dT]; lactam 4-C)
inactive: activity, negative = cell killing [1, 6] 7.06% | activity, negative = cell killing [1, 7] -0.409% | activity, negative = cell killing [1, 8] -6.08% | activity, negative = cell killing [1, 9] -17.3% | Potency (astro)

OCCCNc1ccccc1
inactive: activity, negative = cell killing [1, 2] 1.67% | activity, negative = cell killing [1, 3] -0.692% | activity, negative = cell killing [1, 4] -52.2% | activity, negative = cell killing [1, 5] -9.32% | Potency (astro)

CCCCCCCCCCCCCC(=O)OCC(COP(=O)([O-])OCC[N+](C)(C)C)OC(=O)CCCCCCCCCCCCC (stereo not given)
inactive: activity, negative = cell killing [1, 2] -7.07% | activity, negative = cell killing [1, 3] 3.06% | activity, negative = cell killing [1, 4] -21.5% | activity, negative = cell killing [1, 5] -13.4% | Potency (astro)

CCC(=O)OC(OP(=O)(CCCCc1ccccc1)CC(=O)N1C[C@H](C2CCCCC2)C[C@H]1C(=O)O)C(C)C (stereo not given in full)
inactive: activity, negative = cell killing [1, 2] -7.98% | activity, negative = cell killing [1, 3] -19.4% | activity, negative = cell killing [1, 4] -12.6% | activity, negative = cell killing [1, 5] -19% | Potency (astro)

CCCCCCOC(=O)c1cccnc1
inactive: activity, negative = cell killing [1, 2] 14.4% | activity, negative = cell killing [1, 3] 7.42% | activity, negative = cell killing [1, 4] -5.32% | activity, negative = cell killing [1, 5] 1.85% | Potency (astro)

Source: PubChem BioAssay (NCATS)
